Screening results (PubChem)
TLR9-MyD88 inh = inhibitors of TLR9-MyD88 association in cells, primary screen, cell-based, CHO, BLA complementation, fluorescence. inhibition, % at 4.98 µM. AID 504734, 2011. Toll-like receptor 9 (Homo sapiens) + Myeloid differentiation primary response protein …. CCF4 FRET ratio. 340,000 tested, 0.21% active;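 active = inhibition above the mean over all tested compounds plus 3 SD, cut at about 21% in these data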;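 note: 0% = DMSO only wells and 100% = clavulanate BLA inhibitor control wells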
GC-B act = human GC-B receptor activators, primary screen, HEK293 GC-B cells, cGMP TR-FRET, EC30 CNP; activation, % at 10 µM; 0% at EC30 CNP, 100% saturating CNP; 370,000 tested, 0.11% active;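 active = activation at 10 µM reaching about 35% in either raw or pattern-adjusted values, limit read from the data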
Neddyl block = inhibitors of cullin neddylation, primary screen, biochemical, TR-FRET, uHTS, NAE and Ubc12. NEDD8-conjugating enzyme Ubc12 (Homo sapiens) + NEDD8-activating enzyme E1 regulatory …. inhibition, % at 25 µM. 360,000 tested, 0.58% active; in the data active = inhibition above about 36%
Target sequence (P61081 whole entry, looked up): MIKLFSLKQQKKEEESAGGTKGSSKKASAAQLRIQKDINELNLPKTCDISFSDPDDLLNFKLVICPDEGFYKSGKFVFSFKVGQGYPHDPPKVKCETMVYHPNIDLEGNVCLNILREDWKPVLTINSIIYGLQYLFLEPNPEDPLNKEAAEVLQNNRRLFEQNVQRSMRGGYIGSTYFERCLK
Target sequence (Q13564 whole entry, looked up): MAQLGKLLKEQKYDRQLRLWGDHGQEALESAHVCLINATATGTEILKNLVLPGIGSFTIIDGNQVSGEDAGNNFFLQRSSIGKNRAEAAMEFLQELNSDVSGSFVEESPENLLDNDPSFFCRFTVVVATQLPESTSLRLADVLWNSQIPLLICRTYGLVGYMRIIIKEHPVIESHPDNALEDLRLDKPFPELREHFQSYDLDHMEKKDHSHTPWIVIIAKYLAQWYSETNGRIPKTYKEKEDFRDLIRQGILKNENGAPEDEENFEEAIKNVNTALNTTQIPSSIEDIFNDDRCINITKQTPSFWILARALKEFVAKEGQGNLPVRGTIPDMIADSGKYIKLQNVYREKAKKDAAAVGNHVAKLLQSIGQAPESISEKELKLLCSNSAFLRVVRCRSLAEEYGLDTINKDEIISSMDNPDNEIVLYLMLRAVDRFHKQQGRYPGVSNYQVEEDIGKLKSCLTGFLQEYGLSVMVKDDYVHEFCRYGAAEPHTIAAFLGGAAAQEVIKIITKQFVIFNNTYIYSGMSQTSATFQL
NOD2 RIPK2 PPI = NOD2-RIPK2 binding disruptors in cells, primary screen, fluorescence, CHO cells, BLA complementation; CCF4 ratio; AID 624267, 2012; inhibition, % at 4.98 µM; 360,000 tested, 0.38% active; in the data active = inhibition above about 21%;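 note: 0% = vehicle only and 100% = reference blocker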
TLR4-MyD88 BLA = inhibitors of TLR4-MyD88 association in cells, primary screen, cell-based, HeLa CL3-4, BLA complementation, FRET ratio; 200,000 tested, 0.18% active; Toll-like receptor 4 (Homo sapiens) + Myeloid differentiation primary response protein …; HeLa CL3-4 TLR4/MyD88 BLA complementation; inhibition, % at 8.4 µM; in the data active = inhibition above about 25%;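 note: 0% = vehicle and 100% = reference inhibitor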
NPR1 activator = GC-A stimulated cGMP production enhancers – HEK293 GC-A cells, cGMP TR-FRET, EC30 ANP, primary screen; 0% at EC30 ANP, 100% saturating ANP; activation, % at 10 µM; 370,000 tested, 0.14% active; AID 1671463, 2021; in the data active = activation above about 40%
Neddyl inh conf = blockade of NEDD8 conjugation to cullin – biochemical, TR-FRET, single concentration, confirmation; 1,800 tested, 13% active; shares compounds with Neddyl block; calls only at 25 µM; TR-FRET cullin neddylation biochemical assay; in the data active = inhibition above about 40%;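 note: neddylation substrate is the cullin 1 ring ligase complex with SKP2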
* marks the source's active call; other numbers are inactive results; i = inactive; nt = no result given; + = active, no number. A selection: hits, their analogues and other compounds. The true share with any hit is near 1.2%.

SMILES	TLR9-MyD88 inh	GC-B act	Neddyl block	NOD2 RIPK2 PPI	TLR4-MyD88 BLA	NPR1 activator	Neddyl inh conf
CSc1nc(N)c2c3c(sc2n1)CN(C)CC3	-3	-4	41*	-5	nt	12	i
CCSc1nc(-c2ccccc2)c(-c2ccccc2)n1CC(O)CO (configuration not stated)	-8	-5	44*	-14	7	-9	i
Cc1c(C(=O)NCC2CCCO2)oc2ccc3c(c12)C(=O)CC(C)(C)O3 (configuration not stated)	5	13	37*	-5	3	14	nt
COc1cccc(N(C(=O)c2snc(C(N)=O)c2N)C(C(=O)NCC2CCCO2)c2ccc3ncccc3c2)c1 (configuration not stated)	8	-18	45*	0	nt	-34	+
CCCC1CCC2(CCCN2CCOC(=O)Nc2ccc(Br)cc2)CC1 (configuration not stated)	nt	-3	nt	nt	nt	-3	nt
COc1ccc(C2CC(=O)C(c3ccc(C)cc3)=CN2Cc2ccccc2)cc1 (configuration not stated)	nt	3	nt	nt	nt	3	nt
Cc1cc(C)nc(N2CCC(C(=O)N(C)CCc3ccccc3)CC2)n1	nt	9	nt	nt	nt	2	nt
CNc1ncnc2c1ncn2[C@H]1CN(Cc2ccc3c(c2)OCO3)C[C@@H](CO)O1	nt	-5	9	6	nt	-2	nt
CC(C)(C)C1c2[nH]c3ccccc3c2CCN1Cc1cccc(OCCO)c1 (configuration not stated)	5	-1	52*	4	0	-2	i
COc1cc2c(cc1OC)C1=C(C#N)CCC(=NC(=O)c3ccc(Cl)cc3)N1CC2	-9	4	6	1	2	4	nt
CC(=O)c1cc(-c2ccccc2)c(=O)n2c1CCC2	nt	-3	nt	nt	nt	-3	nt
CC(C)N(C)c1ncnc2c1ncn2[C@H]1CN(Cc2ccc3c(c2)OCO3)C[C@@H](CO)O1	nt	1	-6	4	nt	4	nt
Cn1ncc2c(Nc3ccc(Cl)cc3)ncnc21	3	-6	30	-19	nt	2	nt
Cc1cc(C)cc(N(C(=O)c2snc(C(N)=O)c2N)C(C(=O)NCC2CCCO2)c2cccs2)c1 (configuration not stated)	nt	-12	43*	-2	-20	-34	i
CC1(Cc2ccc(F)c(Cl)c2)C(=O)Nc2c(Cl)cccc21 (configuration not stated)	nt	-3	-2	9	nt	-16	nt
CCN(CC)S(=O)(=O)c1ccc(Cl)c(NC(=O)COC(=O)/C=C/c2ccc(O)c(OC)c2)c1	4	-3	40*	-16	-3	0	i
c1ccc(-c2nc3ccccc3o2)nc1	14	-3	27	-16	5	9	nt
COc1cc2cc(-c3ccc(OC)c(OC)c3C)nc(N)c2cc1OC	nt	-6	38*	10	nt	3	i
Cc1ccc(Cc2c(-c3ccc(Br)cc3)nc3cc(C)ccn23)cc1	7	46*	-11	11	nt	34	nt
O=C(NC1CCCCN(Cc2ccc(Cl)cc2)C1=O)c1cccc(F)c1 (configuration not stated)	nt	-4	nt	nt	nt	0	nt
Cc1ccc(CN2CCCCC(NC(=O)c3ccc(F)cc3)C2=O)cc1 (configuration not stated)	nt	2	nt	nt	nt	2	nt
COCCn1c(=N)c(S(=O)(=O)c2ccc(Br)cc2)cc2c(=O)n3ccccc3nc21	-22	1	53*	2	nt	3	i
